# APP 5UTR inh: APP translation inhibition; 0.82% of 190,000 active; inhibition, % at 2 µM; SH-SY5Y APP 5'UTR-luciferase reporter, luminescence; AID 1285;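 active means inhibition above a set limit, derived from the sample mean plus 3 SD, cut at about 45% in these data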
# Wee1 stabilizer: human Wee1 degradation inhibition, primary screen; reporter increase, % at 5 µM; 1.2% of 220,000 active; AID 1321; HeLa Luc-Wee1K328M stability, luciferase luminescence; 100% = proteasome inhibitor MG132 effect;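 active means activation above the mean of all tested compounds plus 3 SD, set per screening run, cut at about 8.8% in these data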;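 further: cells exposed to compound for 20 h before luminescence read; 0% = DMSO alone and 100% = MG132 at 30 µM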
# Target sequence (P30291 whole entry K328M): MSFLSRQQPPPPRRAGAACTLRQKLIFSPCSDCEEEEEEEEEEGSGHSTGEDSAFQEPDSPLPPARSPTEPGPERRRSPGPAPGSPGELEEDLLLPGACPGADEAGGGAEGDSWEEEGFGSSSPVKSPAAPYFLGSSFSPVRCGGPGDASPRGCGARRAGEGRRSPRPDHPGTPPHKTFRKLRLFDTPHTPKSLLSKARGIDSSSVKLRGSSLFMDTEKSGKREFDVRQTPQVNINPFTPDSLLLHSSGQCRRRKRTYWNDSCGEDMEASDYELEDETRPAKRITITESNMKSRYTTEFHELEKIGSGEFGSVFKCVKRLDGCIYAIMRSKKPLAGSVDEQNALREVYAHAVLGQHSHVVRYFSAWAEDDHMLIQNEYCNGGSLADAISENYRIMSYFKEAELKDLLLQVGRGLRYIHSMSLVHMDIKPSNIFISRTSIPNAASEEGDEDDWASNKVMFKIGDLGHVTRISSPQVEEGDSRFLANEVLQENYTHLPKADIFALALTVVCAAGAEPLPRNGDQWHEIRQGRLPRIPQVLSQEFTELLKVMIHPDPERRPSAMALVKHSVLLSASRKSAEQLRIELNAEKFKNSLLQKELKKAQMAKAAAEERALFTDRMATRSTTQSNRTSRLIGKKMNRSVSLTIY
# STAT1 activator: STAT1 signaling activation; NIH 3T3 STAT1-luciferase reporter, IFN-gamma, luminescence; 100% = IFN-gamma alone, no compound; activation (% of control), % at 5.5 µM; 2.6% of 200,000 active; AID 932;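 active means activation above the screen-wide mean activation plus 3 SD, cut at about 130% in these data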;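 further: raw ratio to IFN-gamma control signal so 100% means no change and 0% no light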
# Hsp70 act: transcriptional activators of Hsp70. HeLa Hsp70 promoter luciferase reporter, luminescence; scaled: vehicle 0, proteasome-inhibitor control 100%. activation, % at 10 µM. 0.04% of 200,000 active;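 active means activation above the mean across all tested compounds plus 3 SD, cutoff set per campaign, cut at about 5.5% in these data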;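 further: 100% = MG132 at 30 µM as the positive control and 0% = DMSO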
# APP 5'UTR act: APP 5'UTR luciferase reporter activation | SH-SY5Y APP 5'UTR luciferase reporter, luminescence; zero percent = DMSO vehicle wells | 1% of 190,000 active | activation, % at 2 µM;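 active means activation above a set limit, based on mean plus 3 SD of controls, cut at about 140% in these data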
# NF-kB neuron act: compounds increasing NF-kB expression in human neuronal cells; 1.6% of 190,000 active; AID 1239; fold change at 12.5 µM; NF-kB reporter expression; stronger effect = higher value; in the data active means fold change above about 3.3
# Active calls of the source: *; nt = no result shown. A selection: hits, their analogues and other compounds. The true share with any hit is near 4.8%.
SMILES,APP 5UTR inh,Wee1 stabilizer,STAT1 activator,Hsp70 act,APP 5'UTR act,NF-kB neuron act
Cc1ccc(-c2nnc(SCC(=O)OC(C)C)n2N)cc1,-17.4,-0.9,104.2,-0.2,17.4,1.04
CC(=O)CC1OC(=O)C(Br)=C1NCc1ccccc1 (centres undefined),71.2*,-2.6,108.5,0.2,-71.2,1.23
CCOC(=O)N1CCN(C(=O)C2CCC(C(=O)N3CCN(C(=O)OCC)CC3)CC2)CC1 (centres undefined),-13.9,9.5*,95.7,-0.2,13.9,nt
Cn1c(C(C#N)C(=O)c2sc3ccccc3c2Cl)nc2ccccc21 (centres undefined),-7.0,-2.4,107.5,0.6,7.0,0.87
N#Cc1cccn1-c1nccs1,5.9,-2.5,96.0,-0.3,-5.9,0.93
O=C(CSc1nnnn1C1CCCC1)NCc1ccc2c(c1)OCO2,-13.4,-1.5,97.2,-0.2,13.4,1.14
COc1cc(OC)cc(C(=O)NC(=S)Nc2ccc(NC(=O)c3ccco3)cc2)c1,-0.4,2.3,98.7,0.4,0.4,1.18
CCc1ccc(C(=O)NNc2ccc(C)c(Cl)c2)cc1,nt,2.3,nt,nt,nt,nt
Cc1ccc2nc(NC(=O)/C=C/c3ccc4c(c3)OCO4)sc2c1,-20.6,0.7,104.3,-0.3,20.6,1.1
Cc1cc(C)c(S(=O)(=O)Nc2ccc3c4c(cccc24)CC3)c(C)c1,95.2*,-1.4,99.5,-0.2,-95.2,3.15
CC(Sc1nnc(-c2cccs2)n1Cc1ccccc1)C(=O)NCc1ccc2c(c1)OCO2 (centres undefined),4.4,10.4*,105.6,-0.3,-4.4,0.84
CCCNc1nc(-c2ccccc2)c(C(=O)OCC)cc1C#N,81.8*,5.7,102.6,-0.1,-81.8,1.75
CC1=CC(C)=Nc2ccc(C)cc2N1,-20.8,2.2,138.6*,-0.2,20.8,0.75
CCN(CC)Cc1c(NC(=O)c2ccccc2)sc(C)c1C,0.6,3.4,134.2*,-0.2,-0.6,1.15
Cc1ccc(C(=O)/C=C\Nc2ccc(C)c(C)c2)cc1,-170.2,4.8,135.9*,0.3,170.2*,2.35
CC(=O)c1c(C)oc2c1cc(O)c1ccccc12,nt,-2.0,nt,nt,nt,nt
CC(c1ccccc1)c1nnc(NC(=O)c2ccc3c(c2)OCO3)s1 (centres undefined),nt,1.8,nt,nt,nt,nt
COC(=O)c1cnn2c(C(F)(F)F)cc(-c3ccc(F)cc3)nc12,-7.1,2.6,107.4,0.7,7.1,1.16
Oc1ccc(N=Cc2ccc(OCc3ccccc3)cc2)cc1,-33.1,-0.5,142.4*,-0.1,33.1,3.16
COc1cc(/C=N/NC(=O)c2ccoc2C)ccc1O,-72.3,1.0,138.4*,-0.2,72.2,2.39
CCOC(=O)c1nc(Nc2ccc(Nc3ccccc3)cc2)c2ccccc2n1,-3.9,2.3,105.9,-0.1,3.9,0.31
CNc1cc(C(F)(F)F)nc(-c2ccccn2)n1,3.3,-1.9,98.3,-0.3,-3.3,0.95
CC(SCC(=O)Nc1ccc(S(=O)(=O)N2CCCCC2)cc1)C(=O)O (centres undefined),-4.7,2.1,104.7,-0.3,4.7,1.1
Cc1sc2ncnc(N[C@@H](Cc3c[nH]c4ccccc34)C(=O)O)c2c1C,-0.3,-1.0,86.0,-0.3,0.3,1.34
Cc1ccn2c(C(=O)c3ccc(Cl)cc3)cnc2c1,-165.0,1.6,145.7*,1.0,165.0*,2.05
SMILES,APP 5UTR inh,Wee1 stabilizer,STAT1 activator,Hsp70 act,APP 5'UTR act,NF-kB neuron act
COc1ccc(C(=O)/C=C/Nc2ccc(S(=O)(=O)Nc3nc(C)cc(C)n3)cc2)cc1OC,-8.6,-0.5,107.1,-0.1,8.6,0.97
Cc1ccc(C)c(S(=O)(=O)N2CCNCC2)c1,-5.7,1.9,103.7,-0.1,5.7,1.17
Cc1ccc(-c2cnn(-c3cccc(C(F)(F)F)c3)c2N)cc1,-134.3,-1.6,137.6*,-0.1,134.2,2.38
CN(C)CCOc1cccc(Cl)c1,6.2,-3.1,93.4,0.0,-6.2,1.16
COC(=O)c1ccccc1NC(=O)Cn1c(-c2nonc2N)nc2ccccc21,95.1*,4.7,106.9,0.0,-95.1,0.88
Cc1cccc(OCc2nc(-c3ccccn3)n[nH]2)c1,-5.7,1.4,96.2,-0.1,5.7,1.01
O=C(Nc1ccccc1)c1nnsc1S(=O)c1ccc(Cl)cc1 (centres undefined),-0.2,3.4,103.6,0.5,0.2,0.12

# Assay outcomes deposited in PubChem BioAssay by several laboratories.
